Laboratory results: the supplement of paper PMC3334620
The full ranking holds about 33,000 sequences; the median of “E-score (-0.5 to 0.5)” is about -0.043, and the highest 2% start at about 0.37. Many of the other results were omitted from the sample, so the highest values are more common in it than they were.

These sequences were tested against T1, Upc2 (UniProt Q12151) (assay: PBM E-score (8-mer binding enrichment) (E-score (-0.5 to 0.5)); higher = stronger / more preferred TF binding). Settings: protein concentration: 200 nM; construct: GST-full length.
T1 sequence: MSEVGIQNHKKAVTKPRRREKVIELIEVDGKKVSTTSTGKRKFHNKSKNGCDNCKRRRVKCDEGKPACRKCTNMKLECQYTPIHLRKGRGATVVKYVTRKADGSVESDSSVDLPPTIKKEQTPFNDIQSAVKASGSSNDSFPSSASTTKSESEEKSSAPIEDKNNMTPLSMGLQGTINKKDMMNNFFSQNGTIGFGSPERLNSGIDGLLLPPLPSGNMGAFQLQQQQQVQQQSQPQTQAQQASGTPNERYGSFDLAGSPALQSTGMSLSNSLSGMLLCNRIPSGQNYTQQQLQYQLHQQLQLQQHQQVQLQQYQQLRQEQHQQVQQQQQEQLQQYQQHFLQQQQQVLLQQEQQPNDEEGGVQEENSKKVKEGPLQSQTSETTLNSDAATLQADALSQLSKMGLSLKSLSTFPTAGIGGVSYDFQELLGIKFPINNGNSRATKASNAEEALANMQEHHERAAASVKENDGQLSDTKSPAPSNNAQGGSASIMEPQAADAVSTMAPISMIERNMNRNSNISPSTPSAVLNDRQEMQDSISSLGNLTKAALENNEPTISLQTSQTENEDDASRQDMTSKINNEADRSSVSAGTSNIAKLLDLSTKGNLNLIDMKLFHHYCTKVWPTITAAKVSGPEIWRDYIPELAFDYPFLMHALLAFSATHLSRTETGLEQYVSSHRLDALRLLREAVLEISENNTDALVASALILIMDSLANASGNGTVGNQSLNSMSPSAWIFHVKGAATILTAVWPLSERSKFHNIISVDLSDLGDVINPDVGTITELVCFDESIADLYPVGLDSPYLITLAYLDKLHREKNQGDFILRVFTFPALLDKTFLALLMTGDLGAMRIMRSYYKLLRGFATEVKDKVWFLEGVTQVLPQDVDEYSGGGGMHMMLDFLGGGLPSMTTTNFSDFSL
Procedure, shortened: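 Using PURExpress in vitro transcription/translation, GST-tagged yeast transcription factors were made in full-length or DNA-binding-domain form. These were applied at about 100-200 nM to double-stranded universal all-10-mer Agilent arrays, and bound protein was detected with fluorescent anti-GST. Scans were normalised with masliner before the Universal PBM Analysis Suite assigned E-scores to ungapped eight-base words pooled with their reverse complements.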

| Sequence | PBM E-score |
| --- | --- |
| ACCGGCCC | 0.0253 |
| ACGTACGT | 0.293 |
| AGTTAAGC | 0.00193 |
| GTGTACCA | 0.0546 |
| AGCGTAAT | -0.0565 |
| AGTTCGAA | 0.0491 |
| AACTATCA | 0.134 |
| AGTCTACA | -0.115 |
| CCTACGAG | 0.341 |
| ATCCCGTA | 0.373 |
| ATTGTACC | 0.115 |
| CATCAGCC | -0.104 |
| ACCCGTAT | 0.396 |
| ACCGTACC | 0.366 |
| AAACGAAC | 0.471 |
| AGACCCTG | -0.259 |
| AATACGAT | 0.395 |
| CCATACAA | -0.09 |
| AACCGTAT | 0.375 |
| CCTCGTTC | 0.46 |
| AGACGGGG | -0.147 |
| TAATCTCA | -0.058 |
| ACTCCAAG | -0.152 |
| CTCCGTAA | 0.285 |
| ACAGCGCT | 0.128 |
| CTCGCTCC | 0.313 |

| Sequence | PBM E-score |
| --- | --- |
| CTTCGTAC | 0.458 |
| CGAACGAC | 0.401 |
| ACACAGCG | 0.104 |
| AGTGTACG | 0.417 |
| CCGTATCC | 0.331 |
| GGTCGTCA | -0.0836 |
| AAAATACG | 0.346 |
| ACATACGA | 0.476 |
| ATCGTTCC | 0.43 |
| CTTATGCC | -0.0216 |
| CTGCTACC | -0.161 |
| GGACCTTA | 0.00047 |
| CGTTATAC | 0.367 |
| ACGACAGG | 0.359 |
| TCTTGAAA | 0.0803 |
| CTTTTGGA | -0.147 |
| AAACGGAG | 0.34 |
| CCGGTACC | -0.196 |
| ACGCAGTG | 0.0743 |
| TCGTAAGA | 0.399 |
| AAAACCAC | -0.0422 |
| CGTACAAA | 0.421 |
| GCTGCGGA | -0.164 |
| AAGCTACA | -0.125 |
| CGTTCAAA | 0.369 |
| CCTATACA | 0.151 |

| Sequence | PBM E-score |
| --- | --- |
| ACCCACAC | 0.11 |
| CAACGAAC | 0.257 |
| AGACGAAG | 0.0695 |
| CGCCGTAG | 0.0712 |
| ACCGGTTA | 0.118 |
| GCAACGAA | 0.314 |
| CTCCCACC | -0.0368 |
| ATACGGGG | 0.411 |
| GGACATTA | 0.01 |
| CACATACC | -0.12 |
| GATCAATC | -0.104 |
| TAAACGGA | 0.454 |
| ACACTACC | -0.098 |
| CACAGGCG | -0.208 |
| CGAGATGA | 0.233 |
| CGTCGTGC | 0.0916 |
| CGATTTGC | -0.0413 |
| ACTGAACA | 0.0269 |
| AGCTCACT | -0.138 |
| ATGGTACC | -0.257 |
| GGGAACGA | 0.466 |
| ATGCTTAC | -0.0957 |
| CATATACA | 0.05 |
| ACATACGT | 0.239 |
| ACACGAGG | 0.248 |
| CTCGTAGC | 0.4 |

| Sequence | PBM E-score |
| --- | --- |
| CGACCGTA | 0.373 |
| ACGTACGA | 0.431 |
| CCTAAACC | 0.0842 |
| CCACGATC | 0.125 |
| ACCGACTA | 0.0499 |
| GTAACGAC | 0.326 |
| AAAAGACA | 0.0436 |
| CGTAACGA | 0.374 |
| AAACCAAA | 0.118 |
| TAGTACCA | -0.148 |
| AGTATGAC | 0.0571 |
| GTTTCGTA | 0.446 |
| CAAAAGCA | 0.0182 |
| AACTTTGT | -0.172 |
| ATCGACAA | 0.0687 |
| CGACTGAA | 0.184 |
| AGGACACT | -0.364 |
| ATAGTACA | 0.149 |
| AAACGGAC | 0.337 |
| ACTAAGAA | -0.0494 |
| AGATCGTA | 0.387 |
| ACCTATAC | 0.382 |
| CTAACGAG | 0.343 |
| ATTACGTA | 0.309 |
| CTTCTCGA | -0.187 |
| CATGGACA | -0.178 |

| Sequence | PBM E-score |
| --- | --- |
| GTGGGCTA | -0.128 |
| ACAAACGC | 0.225 |
| CATTACGA | 0.316 |
| CACGTTTA | 0.363 |
| ACGTTTAT | 0.313 |
| CACGTAAC | 0.039 |
| ACCGTCGA | -0.191 |
| GCCGTAAA | 0.385 |
| AAACGGGC | 0.395 |
| CCGTATGC | 0.356 |
| AATCCAGG | 0.0108 |
| GCTGCAGC | -0.125 |
| AACATACT | 0.0309 |
| CGCATACC | 0.212 |
| GGACGATA | -0.181 |
| ATTCGTTC | 0.428 |
| CGGCCGTC | -0.0655 |
| AGCGAACA | 0.19 |
| AGGGGCCA | -0.215 |
| ATATGAAG | -0.19 |
| ATTCTGTA | 0.0418 |
| CCTAAAGC | -0.082 |
| GACCCCAA | -0.0347 |
| TCGTACAA | 0.487 |
| CGGGAACA | 0.184 |
| AATCGTAT | 0.44 |

| Sequence | PBM E-score |
| --- | --- |
| GGTTGTAC | 0.154 |
| CACACACC | 0.0034 |
| CGTTAAAG | 0.4 |
| ATGTTAGG | -0.00946 |
| CGCAGTAG | -0.0605 |
| CTCGTTGA | 0.313 |
| ATCGTAAC | 0.372 |
| CCAACGAG | 0.091 |
| CTCTATAC | 0.397 |
| ACTATACA | 0.11 |
| AGGAACCC | 0.0161 |
| CTGAACTA | -0.104 |
| AGTATGCA | -0.3 |
| GCCATCTA | -0.299 |
| CGTACGCC | 0.312 |
| GGTATAGA | 0.111 |
| AACGTACA | 0.266 |
| TCAGAAAA | -0.153 |
| ACGTTGCG | 0.0848 |
| ATACGGAA | 0.372 |
| CCTTAGGC | -0.0987 |
| CCTGGGAC | -0.25 |
| CACGATAC | 0.197 |
| ACCATCTG | -0.225 |
| AAATAGAA | -0.0216 |
| CCTACGCA | -0.196 |

| Sequence | PBM E-score |
| --- | --- |
| GTTGCAGA | -0.126 |
| AGATTGCT | -0.117 |
| ATGGTATC | 0.15 |
| TCGCATCA | 0.209 |
| ACCGTCGT | 0.394 |
| ATGGTGGG | -0.278 |
| TCATACCA | -0.0495 |
| CCCTCGTC | 0.122 |
| ACTAAACC | 0.0385 |
| CCATCGAC | -0.247 |
| CATTTCGA | 0.0247 |
| AACGACAC | 0.428 |
| CTAAGCTA | 0.015 |
| GGTACAAC | -0.0773 |
| CCGTACAA | 0.413 |
| ACGGGCTC | 0.128 |
| CGAAACCA | 0.201 |
| CTTACGCA | 0.146 |
| ATATAATA | -0.0226 |
| ACGAGATG | 0.38 |
| CCGTAGCA | 0.0702 |
| GTAAACTA | 0.172 |
| CGGTCGTC | 0.0119 |
| ACGGTACG | 0.408 |
| ACCGTATA | 0.478 |
| CCTTACGA | 0.407 |

| Sequence | PBM E-score |
| --- | --- |
| AAACGGTC | 0.344 |
| TCGCAAAA | 0.216 |
| CGCGTACC | 0.302 |
| TGTGCGAA | 0.0333 |
| ATGTACGA | 0.472 |
| CATTTAGC | -0.0255 |
| CCCCTCTC | -0.185 |
| GGAGTGAC | -0.0854 |
| GAAAACTC | -0.114 |
| AATTGAGC | -0.0691 |
| GGTTTACA | -0.0166 |
| CACTTCAA | -0.0335 |
| CCTCACGA | -0.219 |
| GACGACGA | -0.00938 |
| CCGAACCG | 0.0623 |
| CTAGACCA | -0.217 |
| AAACATCG | -0.033 |
| ACACGGGG | -0.0346 |
| GTATAAAA | 0.348 |
| AAGGAACG | 0.347 |
| TGCGACCA | 0.0986 |
| CGTACGCA | 0.345 |
| ACGAACAG | 0.314 |
| CCTAGCGA | -0.299 |
| ACGAGGTG | 0.367 |
| CGCCGTTC | 0.339 |

| Sequence | PBM E-score |
| --- | --- |
| ATCGATCG | 0.136 |
| GTATCGAA | 0.142 |
| AACGAGCC | 0.449 |
| GAGGGCGC | -0.0991 |
| ATATACCA | 0.0254 |
| GAAACGAC | 0.423 |
| GCGGTACA | -0.0545 |
| AGTACGGA | 0.224 |
| GAAGAAGC | -0.195 |
| CCAAGCTA | -0.182 |
| ACCGTACA | 0.39 |
| AAGACCCT | -0.239 |
| TCGCTTAA | 0.403 |
| CGTTTATC | 0.425 |
| CAGTGTCC | -0.141 |
| AAAAGCGA | 0.175 |
| AACGCAAT | 0.138 |
| GGTATGAC | -0.204 |
| GGTCGTAC | 0.462 |
